Screening results: PubChem, Buhrlage Lab, Dana-Farber Cancer Institute and Novartis Institutes for BioMedical Research (Cambridge, Mass)
USP17 block – inhibitors of human USP17 deubiquitinase. Ubiquitin carboxyl-terminal hydrolase 17-like protein 5 (Homo sapiens), A8MUK1. hit rate 6.5% among 47,000. AID 1645855, 2021. inhibition, % at 50 µM. purified USP17, Ub-rhodamine cleavage fluorescence, 3 h
USP30 inh – inhibitors of human USP30 deubiquitinase; Ubiquitin carboxyl-terminal hydrolase 30 (Homo sapiens), Q70CQ3; purified USP30, Ub-rhodamine cleavage fluorescence; inhibition, % at 25 µM; hit rate 5.3% among 47,000; AID 1645860, 2021
USP28 block – inhibitors of human USP28 deubiquitinase. hit rate 3% among 47,000. Ubiquitin carboxyl-terminal hydrolase 28 (Homo sapiens), Q96RU2. purified USP28, Ub-rhodamine cleavage fluorescence, 30 min. inhibition, % at 25 µM
Target sequence (Q96RU2 whole entry, looked up): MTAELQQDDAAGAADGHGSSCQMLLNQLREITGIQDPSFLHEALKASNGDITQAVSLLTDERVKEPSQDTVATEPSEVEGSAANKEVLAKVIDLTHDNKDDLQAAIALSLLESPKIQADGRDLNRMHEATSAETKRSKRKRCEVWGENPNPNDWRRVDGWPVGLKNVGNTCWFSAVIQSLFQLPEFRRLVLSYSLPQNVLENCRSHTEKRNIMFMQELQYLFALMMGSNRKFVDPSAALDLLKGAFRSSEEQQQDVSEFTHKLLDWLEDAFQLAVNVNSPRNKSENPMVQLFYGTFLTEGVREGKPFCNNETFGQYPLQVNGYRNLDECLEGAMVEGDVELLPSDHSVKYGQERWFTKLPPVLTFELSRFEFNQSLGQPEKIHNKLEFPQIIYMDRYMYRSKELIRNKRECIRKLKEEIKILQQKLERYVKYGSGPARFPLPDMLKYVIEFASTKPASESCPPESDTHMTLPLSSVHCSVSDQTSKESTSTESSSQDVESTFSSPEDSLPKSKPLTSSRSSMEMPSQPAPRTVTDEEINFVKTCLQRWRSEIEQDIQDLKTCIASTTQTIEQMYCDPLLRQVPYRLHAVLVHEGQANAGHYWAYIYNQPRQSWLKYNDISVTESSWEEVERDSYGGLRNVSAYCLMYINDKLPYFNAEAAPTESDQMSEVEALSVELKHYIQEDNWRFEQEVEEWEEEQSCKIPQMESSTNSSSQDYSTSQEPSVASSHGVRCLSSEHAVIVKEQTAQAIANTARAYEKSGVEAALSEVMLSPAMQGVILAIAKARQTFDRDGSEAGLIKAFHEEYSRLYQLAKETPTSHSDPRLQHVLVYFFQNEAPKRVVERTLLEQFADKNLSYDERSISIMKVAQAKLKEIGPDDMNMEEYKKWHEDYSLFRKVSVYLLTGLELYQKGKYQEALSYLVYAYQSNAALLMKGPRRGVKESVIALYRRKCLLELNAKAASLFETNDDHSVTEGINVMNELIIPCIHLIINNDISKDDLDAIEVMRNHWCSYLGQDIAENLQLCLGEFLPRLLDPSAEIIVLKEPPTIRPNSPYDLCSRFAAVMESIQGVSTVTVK
An asterisk follows results filed as active; x = not tested or not shown. Sampled rows, rich in hits. Any-hit rate of the full collection: about 11%. No stated cut-off is given here; in the data, active means inhibition above about 30%; inactive means the rest.

SMILES | USP17 block | USP30 inh | USP28 block
O=C1CC(c2ccccc2)Cc2nc(NCc3ccco3)ncc21 (centres undefined) | -26.3 | -23.8 | -12.7
Cc1cc(NC(=O)c2noc(C(C)C)c2[N+](=O)[O-])n(-c2ccccc2)n1 | -1.3 | -4.6 | -8.3
CCn1c(-c2ccccc2)c2c(=O)n(C)c(=O)n(C)c2c1Br | -3.0 | -3.3 | -2.2
O=C(c1nc(-c2cnccn2)no1)N1CCN(C2CCCCC2)CC1 | 11.4 | -7.4 | -2.7
CCc1ccc(OCc2cccc(C(=O)Nc3c(C)cccc3C)c2)cc1 | -18.9 | -21.2 | -7.1
O=C1CN(Cc2cccc(F)c2)S(=O)(=O)c2ccccc2N1Cc1ccccc1F | 6.3 | 30.7* | 6.0
CCOc1ccc(-c2cc(C(=O)NCC(c3ccccc3)N3CCCC3)no2)cc1 (centres undefined) | -64.9 | -383.4 | -48.4
Cc1nc(SCc2ccccc2C)c2oc3ccccc3c2n1 | 60.2* | x | x
Cc1ccc(-c2cc(N3CCN(S(C)(=O)=O)CC3)ncn2)cc1 | 47.3* | 47.0* | 19.3
CCCc1nc(SCC(=O)Nc2ccccc2)c2c(=O)n(C)c(=O)n(C)c2n1 | 24.3 | 30.7* | 11.6
CCn1cc(Cn2cc(Cl)c([N+](=O)[O-])n2)cn1 | -7.7 | 20.3 | 10.6
O=C(Cn1cc(-c2ccccc2)c2ncn(C3CC3)c(=O)c21)NCc1ccc2c(c1)OCO2 | -8.4 | -76.3 | -10.3
CCN1CCN(c2nc3c(s2)CNCC3)CC1 | -66.3 | -213.7 | -54.8
Cc1cc(C)c(NC(=O)CSc2nc3cn(C)nc3c(=O)n2CC2CC2)c(C)c1 | 60.8* | 69.8* | 17.9
CCOc1ccc(NC(=O)COC(=O)c2n[nH]c3ccccc23)cc1 | -14.0 | 16.1 | 3.1
COc1cccc2c1C(=O)c1ccc3c(c1C2=O)C(=O)C[C@@H](C)C3 | 30.2* | -51.4 | 4.0
C/C1=C/CC(O)/C=C/C(C)C(O)C(C)/C=C(\C)C(=O)c2c(O)c(C)cc3c2C(=O)C(Cl)=C(NC(=O)\C=C/C=C/C=C\C(C)C(O)CC1=O)C3=O (centres undefined) | 74.1* | -98.0 | -0.4
Cc1ccccc1-c1nc(NC(=O)COc2ccc(F)cc2)no1 | 4.1 | 35.5* | 6.2
CC1(C(=O)NC2CCCCCC2)Cc2ccccc2C(=O)N1CCN1CCOCC1 (centres undefined) | 18.8 | 35.4* | 11.1
CCc1ccc(NC(=O)Cn2c(=O)n(-c3ccc(CC(=O)NCc4ccco4)cc3)c(=O)c3ccccc32)cc1 | 47.4* | -22.4 | 0.3
CCn1cc(S(=O)(=O)NCc2ccccc2F)c2cccnc21 | 13.4 | -39.1 | 11.9
Cc1cccc2sc(NC(=O)Cc3c[nH]c4ccccc34)nc12 | -6.1 | -21.7 | 18.6
Cc1nc2c3ccccc3nc(NCc3ccc4c(c3)OCO4)n2n1 | 53.7* | 13.6 | 0.0
O=C(NC1CCCCC1)C(c1ccc(F)cc1)N(Cc1ccccc1)C(=O)c1ccc2c(c1)OCCO2 (centres undefined) | -15.4 | 8.6 | 0.0
O=C(COC(=O)C1CCCN1C(=O)C12CC3CC(CC(C3)C1)C2)c1ccc(Cl)cc1 (centres undefined) | 7.7 | 51.2* | 7.4
SMILES | USP17 block | USP30 inh | USP28 block
Cc1ccc(C(=O)N2CCSc3ccccc32)cc1S(=O)(=O)N1CCOCC1 | -22.1 | -20.5 | -2.9
O=C(NC1CC1)c1nc(-c2cccc3[nH]ccc23)no1 | -8.4 | -7.8 | -5.5
COc1cnc(CSc2ccccc2)cc1OCC(=O)Nc1ccccc1F | 36.3* | 24.8 | -3.3
O=C(CCc1nc2sc3c(c2c(=O)[nH]1)CCCCC3)Nc1ccc(F)cc1F | -173.4 | -262.7 | -41.6
COc1cccc(C(=O)Nc2nc3ccc(S(=O)(=O)N4CCOCC4)cc3s2)c1OC | 47.4* | x | x
Cc1cccn2c(=O)c3cc(C#N)c(=O)n(-c4cccc(C(F)(F)F)c4)c3nc12 | -88.4 | -386.7 | -69.0
O=C1CC2C3CCC(=O)c4c(O)ccc(c43)C2(O)c2cccc(O)c21 (centres undefined) | 46.9* | -0.3 | 36.9*
O=C(N[C@@H](Cc1ccccc1)c1nc2ccccc2[nH]1)c1ccncc1 | 24.5 | -8.6 | 4.7
Cc1cc(-c2cnc(N3CCCC3)nc2C2CCN(c3nccc(C)n3)CC2)on1 | 8.4 | -1.6 | 1.3
Cc1ccc(NC(=O)C2CCN(C(=O)c3cc(-c4ccncc4)n[nH]3)CC2)cc1Cl | 62.7* | 63.1* | 37.0*
O=C(NC1CCCC1)c1cn(Cc2ccccc2)nc1-c1cccnc1 | 7.8 | 37.9* | 11.5
COc1ccccc1CC(=O)N[C@@H](C)c1nc2cc(-c3ccccc3F)ncn2n1 | -38.7 | 38.6* | 17.8
Cc1cc2cc(CCNC(=O)c3ccc(F)cc3)c(=O)[nH]c2cc1C | 2.1 | 11.4 | 7.9
Cc1cc(C)nc(SCc2cc(=O)c(OC(=O)c3ccc(F)c(F)c3)co2)n1 | 9.1 | 27.8 | 22.5
COc1c2c(cc3c1C(C(=O)Nc1ccc(C)c(C)c1)N(C)CC3)OCO2 (centres undefined) | -11.9 | -7.9 | -8.2
NS(=O)(=O)c1ccc(CNS(=O)(=O)c2ccc(-c3ccccn3)s2)cc1 | x | 60.3* | 23.7
O=C(COc1cccc(-n2cnnn2)c1)Nc1cccc(F)c1 | -6.0 | -3.2 | -3.8
O=C(Nc1nnc(C2CC2)s1)c1ccc(OCC2CCCO2)cc1 (centres undefined) | 64.2* | -9.4 | -0.2
Cc1ccc(NC(=O)Nc2ccccc2)c(=O)n1CC(=O)N1CCC2(CC1)OCCO2 | 3.7 | 5.2 | 6.8
COc1cc2c(cc1OC)C(C)N(C(=O)c1ccccc1C(=O)O)CC2 (centres undefined) | 3.4 | 18.0 | 0.8
Cc1ccc(CSc2nc(-c3ccco3)nc3c2c(=O)n(C)c(=O)n3C)cc1 | -4.6 | -12.1 | -8.4
Cc1ccc(C(=O)Nc2cnc(N3CCOCC3)nc2)cc1C | -3.6 | 5.1 | 40.4*
CCN1CCN(C(=O)c2cc(=O)n(C)c3c2c(=O)n(C)c(=O)n3C)CC1 | -2.5 | -27.7 | -8.7
COc1cc(OC)c(NC(=O)c2cc(-c3ccccn3)n[nH]2)cc1Cl | -3.6 | 14.6 | 2.0
COc1c2c(cc3c1C(CC(=O)c1c(O)c(OC)c4occc4c1OC)[N+](C)(C)CC3)OCO2 (centres undefined) | 29.8 | 38.7* | 13.0
SMILES | USP17 block | USP30 inh | USP28 block
Cc1cccc2cc3c(nc12)N(S(=O)(=O)c1ccc(F)cc1)CC3 | 2.7 | -4.4 | 2.2
N#Cc1ccc(COc2ncnc3scc(-c4ccccc4)c23)cc1 | -9.0 | 10.5 | 35.0*
COc1ccc(-n2c3c(c(=O)[nH]c2=O)CN(Cc2ccco2)CN3)cc1 | -3.2 | -8.3 | -6.7
COc1ccccc1Nc1ncnc2c1nnn2C | 6.7 | 21.5 | 3.6
CNc1cccc(C2CN(C(=O)c3n[nH]c4c3CCC4)CCO2)n1 (centres undefined) | -5.2 | -6.5 | -6.0
Cc1ccc(C(=O)Nc2cccc(CO)c2)cc1 | -0.1 | -16.9 | -4.2
O=C(COC(=O)C1(c2ccc(Cl)cc2)CCCC1)Nc1ccc2c(c1)OCO2 | 7.5 | 47.8* | 19.5
O=C(N[C@@H]1C[C@@H](Oc2cccc(F)c2)[C@H](O)[C@H]1N1CCCC1)c1cnco1 | -5.9 | 0.0 | 2.6
COc1ccccc1CNC(=O)c1cccc(Nc2nc3ccccc3n3cnnc23)c1 | 1.5 | -15.3 | 0.1
